Results reported in PubChem BioAssay AID1159580 (chemical genetic matrix, 2015).
Screen size: about 5,500 compounds; about 2,000 (36%) were called active. Inconclusive results (about 18%) are left out. Rule as the data show it: active = normalized growth mostly below about 0.91 (no sharp cut-off); inconclusive = no clear call, values can overlap the other calls; inactive = mostly above about 0.92. The list shows a part of the results.

Assay: chemical genetic growth profiling, strain panel (AID 1159580);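 also: tested at 20 µM; growth read once vehicle control cultures reached saturation at 30 °C; 1 = growth at the plate median or of vehicle wells; lower values mean less growth of the strain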
Conditions: growth OD

Measured: normalized growth

O=C(O)CN1C(=O)c2cccc3cccc(c23)C1=O
inactive: S. cerevisiae deletion strains, locus YJR043C, strain POL32, stronger effect = lower value 1.03 | S. cerevisiae deletion strains, locus YJR066W, strain TOR1, stronger effect = lower value 0.975 | S. cerevisiae deletion strains, locus YKL009W, strain mrt4, stronger effect = lower value 0.987 | S. cerevisiae deletion strains, locus YKL068W, stronger effect = lower value 0.991 | S. cerevisiae deletion strains, locus YKL085W, strain MDH1 (second series), stronger effect = lower value 0.978 | S. cerevisiae deletion strains, locus YKL085W, strain MDH1, stronger effect = lower value 0.978 | S. cerevisiae deletion strains, locus YKL160W, strain elf1, stronger effect = lower value 0.956 | S. cerevisiae deletion strains, locus YKL190W, strain CNB1, stronger effect = lower value 1 | S. cerevisiae deletion strains, locus YKR001C, strain vps1, stronger effect = lower value 1.01 | S. cerevisiae deletion strains, locus YKR026C, strain gcn3, stronger effect = lower value 0.996 | S. cerevisiae deletion strains, locus YKR091W, strain srl3, stronger effect = lower value 0.986 | S. cerevisiae deletion strains, locus YLL001W, strain dnm1, stronger effect = lower value 0.966 | S. cerevisiae deletion strains, locus YLL026W, stronger effect = lower value 0.996 | S. cerevisiae deletion strains, locus YLL041C, strain sdh2, stronger effect = lower value 0.983 | S. cerevisiae deletion strains, locus YLR027C, strain aat2, stronger effect = lower value 0.996 | S. cerevisiae deletion strains, locus YLR039C, strain RIC1, stronger effect = lower value 1 | S. cerevisiae deletion strains, locus YLR058C, strain SHM2, stronger effect = lower value 1 | S. cerevisiae deletion strains, locus YLR102C, strain apc9, stronger effect = lower value 0.986 | S. cerevisiae deletion strains, locus YLR113W, strain HOG1, stronger effect = lower value 0.935 | S. cerevisiae deletion strains, locus YLR221C, strain rsa3, stronger effect = lower value 0.977 | S. cerevisiae deletion strains, locus YLR258W, strain gsy2, stronger effect = lower value 0.988 | S. cerevisiae deletion strains, locus YLR262C, strain YPT6 (second series), stronger effect = lower value 0.947 | S. cerevisiae deletion strains, locus YLR262C, strain YPT6, stronger effect = lower value 0.985 | S. cerevisiae deletion strains, locus YLR268W, strain sec22, stronger effect = lower value 0.983 | S. cerevisiae deletion strains, locus YLR320W, strain mms22, stronger effect = lower value 0.944 | S. cerevisiae deletion strains, locus YLR330W, strain CHS5, stronger effect = lower value 0.989 | S. cerevisiae deletion strains, locus YLR342W, strain FKS1 (second series), stronger effect = lower value 1.02 | S. cerevisiae deletion strains, locus YLR342W, strain FKS1, stronger effect = lower value 0.978 | S. cerevisiae deletion strains, locus YLR357W, strain rsc2, stronger effect = lower value 0.965 | S. cerevisiae deletion strains, locus YLR370C, strain arc18, stronger effect = lower value 0.973 | S. cerevisiae deletion strains, locus YLR371W, strain rom2, stronger effect = lower value 0.989 | S. cerevisiae deletion strains, locus YLR384C, strain iki3, stronger effect = lower value 0.973 | S. cerevisiae deletion strains, locus YLR418C, strain cdc73, stronger effect = lower value 0.988 | S. cerevisiae deletion strains, locus YML016C, strain PPZ1, stronger effect = lower value 1 | S. cerevisiae deletion strains, locus YML032C, strain rad52, stronger effect = lower value 1 | S. cerevisiae deletion strains, locus YML120C, strain ndi1, stronger effect = lower value 0.958 | S. cerevisiae deletion strains, locus YML124C, strain tub3, stronger effect = lower value 0.999 | S. cerevisiae deletion strains, locus YMR058W, strain fet3, stronger effect = lower value 0.98 | S. cerevisiae deletion strains, locus YMR078C, strain ctf18, stronger effect = lower value 0.982 | S. cerevisiae deletion strains, locus YMR125W, strain sto1, stronger effect = lower value 0.979 | S. cerevisiae deletion strains, locus YMR129W, stronger effect = lower value 0.996 | S. cerevisiae deletion strains, locus YMR205C, strain PFK2, stronger effect = lower value 0.954 | S. cerevisiae deletion strains, locus YMR223W, strain ubp8, stronger effect = lower value 0.977 | S. cerevisiae deletion strains, locus YMR231W, strain pep5, stronger effect = lower value 0.992 | S. cerevisiae deletion strains, locus YMR307W, strain GAS1, stronger effect = lower value 1.01 | S. cerevisiae deletion strains, locus YNL067W, strain RPL9B, stronger effect = lower value 1.05 | S. cerevisiae deletion strains, locus YNL071W, strain lat1, stronger effect = lower value 0.933 | S. cerevisiae deletion strains, locus YNL153C, strain GIM3, stronger effect = lower value 1.08 | S. cerevisiae deletion strains, locus YNL183C, strain NPR1, stronger effect = lower value 0.953 | S. cerevisiae deletion strains, locus YNL209W, strain ssb2, stronger effect = lower value 0.986 | S. cerevisiae deletion strains, locus YNL233W, strain BNI4, stronger effect = lower value 1.03 | S. cerevisiae deletion strains, locus YNL248C, strain rpa49, stronger effect = lower value 0.969 | S. cerevisiae deletion strains, locus YNL250W, strain rad50, stronger effect = lower value 0.941 | S. cerevisiae deletion strains, locus YNL271C, strain bni1, stronger effect = lower value 0.998 | S. cerevisiae deletion strains, locus YNL298W, strain CLA4, stronger effect = lower value 0.984 | S. cerevisiae deletion strains, locus YNL307C, strain MCK1, stronger effect = lower value 0.994 | S. cerevisiae deletion strains, locus YNL322C, strain KRE1 (second series), stronger effect = lower value 0.987 | S. cerevisiae deletion strains, locus YNR049C, strain mso1, stronger effect = lower value 0.981 | S. cerevisiae deletion strains, locus YNR052C, strain pop2, stronger effect = lower value 0.969 | S. cerevisiae deletion strains, locus YOL006C, strain TOP1, stronger effect = lower value 1.08 | S. cerevisiae deletion strains, locus YOL012C, strain htz1 0.878 | S. cerevisiae deletion strains, locus YOL147C, strain pex11, stronger effect = lower value 0.988 | S. cerevisiae deletion strains, locus YOR001W, strain rrp6, stronger effect = lower value 0.974 | S. cerevisiae deletion strains, locus YOR061W, strain CKA2, stronger effect = lower value 1.01 | S. cerevisiae deletion strains, locus YOR069W, strain VPS5, stronger effect = lower value 0.998 | S. cerevisiae deletion strains, locus YOR070C, strain gyp1, stronger effect = lower value 0.99 | S. cerevisiae deletion strains, locus YOR080W, strain dia2, stronger effect = lower value 0.989 | S. cerevisiae deletion strains, locus YOR083W, strain WHI5, stronger effect = lower value 0.967 | S. cerevisiae deletion strains, locus YOR106W, strain vam3, stronger effect = lower value 0.955 | S. cerevisiae deletion strains, locus YOR136W, strain idh2, stronger effect = lower value 0.991 | S. cerevisiae deletion strains, locus YOR144C, strain elg1, stronger effect = lower value 0.987 | S. cerevisiae deletion strains, locus YOR184W, strain ser1, stronger effect = lower value 1.02 | S. cerevisiae deletion strains, locus YOR231W, strain MKK1, stronger effect = lower value 0.977 | S. cerevisiae deletion strains, locus YOR265W, strain rbl2, stronger effect = lower value 0.985 | S. cerevisiae deletion strains, locus YOR270C, strain vph1, stronger effect = lower value 0.876 | S. cerevisiae deletion strains, locus YOR290C, strain snf2, stronger effect = lower value 0.943 | S. cerevisiae deletion strains, locus YOR316C, strain cot1, stronger effect = lower value 0.992 | S. cerevisiae deletion strains, locus YPL051W, strain arl3, stronger effect = lower value 0.97 | S. cerevisiae deletion strains, locus YPL078C, strain atp4, stronger effect = lower value 0.976 | S. cerevisiae deletion strains, locus YPL106C, strain sse1, stronger effect = lower value 0.954 | S. cerevisiae deletion strains, locus YPL240C, strain hsp82, stronger effect = lower value 0.98 | S. cerevisiae deletion strains, locus YPL256C, strain CLN2, stronger effect = lower value 0.961 | S. cerevisiae deletion strains, locus YPR119W, strain clb2, stronger effect = lower value 0.987 | S. cerevisiae deletion strains, locus YPR141C, strain kar3, stronger effect = lower value 0.994 | S. cerevisiae deletion strains, locus YPR163C, strain tif3, stronger effect = lower value 0.99 | S. cerevisiae deletion strains, locus YPR167C, strain met16, stronger effect = lower value 0.986 | S. cerevisiae deletion strains, strain wtn01, stronger effect = lower value 0.976 | S. cerevisiae strains, strain wild type, stronger effect = lower value 1
